In PubChem BioAssay AID1159580 (chemical genetic matrix, 2015):
The whole screen tested about 5,500 compounds, of which about 2,000 (36%) were called active. Inconclusive results (about 18%) are left out. The list shows a part of the results. A number with no mark means an inactive call. Rule as the data show it: active = normalized growth mostly below about 0.91 (no sharp cut-off); inconclusive = no clear call, values can overlap the other calls; inactive = mostly above about 0.92.

Test: chemical genetic growth profiling, strain panel (AID 1159580);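 also: tested at 20 µM; growth read once vehicle control cultures reached saturation at 30 °C; 1 = growth at the plate median or of vehicle wells; lower values mean less growth of the strain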
Settings: S. cerevisiae deletion strains, growth OD
[1] = locus YDL101C, strain DUN1, hits give low values
[2] = locus YHR030C, strain SLT2, hits give low values

Question: Which normalized growth (locus YAR019C, strain CDC15, hits give low values) does the source give for `Cc1nn(C)c(C(=O)Sc2ccc(OC(F)(F)F)cc2)c1[N+](=O)[O-]` here?
Answer: 0.977

Question: And the normalized growth (locus YBL105C, strain PKC1, hits give low values)?
Answer: 0.974

Question: And the normalized growth (locus YBR135W, strain CKS1, hits give low values)?
Answer: 0.969

Question: What about the normalized growth (locus YBR136W, strain MEC1, hits give low values) of the same compound?
Answer: 0.984

Question: What about the normalized growth (locus YBR160W, strain CDC28, hits give low values) of the same compound?
Answer: 0.977

Question: What about the normalized growth (locus YDL017W, strain CDC7, hits give low values) of the same compound?
Answer: 0.977

Question: What about the normalized growth (locus YDL028C, strain MPS1, hits give low values) of the same compound?
Answer: 0.985

Question: What about the normalized growth [1] of the same compound?
Answer: 0.978

Question: And the normalized growth (locus YDL108W, strain KIN28, hits give low values)?
Answer: 0.98

Question: And the normalized growth (locus YDL132W, strain cdc53, hits give low values)?
Answer: 0.952

Question: What about the normalized growth (locus YDL214C, strain PRR2, hits give low values) of the same compound?
Answer: 0.946

Question: What about the normalized growth (locus YDR052C, strain DBF4, hits give low values) of the same compound?
Answer: 0.983

Question: What about the normalized growth (locus YDR054C, strain cdc34, hits give low values) of the same compound?
Answer: 0.952

Question: What about the normalized growth (locus YDR226W, strain ADK1, hits give low values) of the same compound?
Answer: 0.982

Question: What about the normalized growth (locus YDR477W, strain SNF1, hits give low values) of the same compound?
Answer: 0.993

Question: And the normalized growth (locus YER123W, strain YCK3, hits give low values)?
Answer: 0.895

Question: What about the normalized growth (locus YER133W, strain GLC7, hits give low values) of the same compound?
Answer: 1

Question: And the normalized growth (locus YFL009W, strain cdc4, hits give low values)?
Answer: 0.965

Question: What about the normalized growth (locus YFL029C, strain CAK1, hits give low values) of the same compound?
Answer: 0.978

Question: What about the normalized growth (locus YFR003C, strain YPI1, hits give low values) of the same compound?
Answer: 0.978

Question: And the normalized growth (locus YFR019W, strain FAB1, hits give low values)?
Answer: 0.972

Question: And the normalized growth (locus YFR028C, strain CDC14, hits give low values)?
Answer: 0.987

Question: And the normalized growth (locus YGR040W, strain KSS1, hits give low values)?
Answer: 1.03

Question: And the normalized growth (locus YGR052W, strain FMP48, hits give low values)?
Answer: 0.988

Question: What about the normalized growth (locus YGR092W, strain DBF2, hits give low values) of the same compound?
Answer: 0.939

Question: What about the normalized growth [2] of the same compound?
Answer: 1.25 [resistant] (active)

Question: What about the normalized growth (locus YHR079C, strain IRE1, hits give low values) of the same compound?
Answer: 0.977

Question: And the normalized growth (locus YHR082C, strain KSP1, hits give low values)?
Answer: 0.947

Question: And the normalized growth (locus YHR205W, strain SCH9, hits give low values)?
Answer: 0.611

Question: And the normalized growth (locus YIL147C, strain SLN1, hits give low values)?
Answer: 0.985

Question: And the normalized growth (locus YJL095W, strain BCK1, hits give low values)?
Answer: 0.947

Question: What about the normalized growth (locus YJL128C, strain PBS2, hits give low values) of the same compound?
Answer: 0.87

Question: What about the normalized growth (locus YJL157C, strain FAR1, hits give low values) of the same compound?
Answer: 0.978

Question: And the normalized growth (locus YJR016C, strain ILV3, hits give low values)?
Answer: 0.977

Question: What about the normalized growth (locus YJR066W, strain TOR1 (second series), hits give low values) of the same compound?
Answer: 1.02

Question: What about the normalized growth (locus YJR066W, strain TOR1, hits give low values) of the same compound?
Answer: 0.936

Question: And the normalized growth (locus YKL048C, strain ELM1, hits give low values)?
Answer: 0.989

Question: And the normalized growth (locus YKL067W, strain YNK1, hits give low values)?
Answer: 0.96

Question: And the normalized growth (locus YKL101W, strain HSL1, hits give low values)?
Answer: 0.985

Question: What about the normalized growth (locus YKL193C, strain SDS22, hits give low values) of the same compound?
Answer: 0.975

Question: What about the normalized growth (locus YKL203C, strain TOR2, hits give low values) of the same compound?
Answer: 1.13

Question: What about the normalized growth (locus YLR113W, strain HOG1, hits give low values) of the same compound?
Answer: 0.834 (active)

Question: What about the normalized growth (locus YLR133W, strain CKI1, hits give low values) of the same compound?
Answer: 0.949

Question: And the normalized growth (locus YLR403W, strain SFP1, hits give low values)?
Answer: 0.99

Question: What about the normalized growth (locus YML070W, strain DAK1, hits give low values) of the same compound?
Answer: 0.959

Question: And the normalized growth (locus YMR001C, strain CDC5, hits give low values)?
Answer: 0.979

Question: And the normalized growth (locus YMR205C, strain PFK2 (second series), hits give low values)?
Answer: 0.965

Question: What about the normalized growth (locus YMR277W, strain FCP1, hits give low values) of the same compound?
Answer: 0.968

Question: And the normalized growth (locus YNL006W, strain LST8, hits give low values)?
Answer: 0.974

Question: And the normalized growth (locus YNL020C, strain ARK1, hits give low values)?
Answer: 0.95

Question: And the normalized growth (locus YNL161W, strain CBK1, hits give low values)?
Answer: 0.98

Question: What about the normalized growth (locus YNL183C, strain NPR1, hits give low values) of the same compound?
Answer: 1.04

Question: And the normalized growth (locus YNL207W, strain RIO2, hits give low values)?
Answer: 0.989

Question: What about the normalized growth (locus YNL222W, strain SSU72, hits give low values) of the same compound?
Answer: 0.976

Question: What about the normalized growth (locus YNL307C, strain MCK1 (second series), hits give low values) of the same compound?
Answer: 0.918

Question: What about the normalized growth (locus YOL078W, strain AVO1, hits give low values) of the same compound?
Answer: 0.972

Question: And the normalized growth (locus YOL136C, strain PFK27, hits give low values)?
Answer: 0.935

Question: And the normalized growth (locus YOR061W, strain CKA2, hits give low values)?
Answer: 0.95

Question: And the normalized growth (locus YOR119C, strain RIO1, hits give low values)?
Answer: 1.11

Question: And the normalized growth (locus YOR231W, strain MKK1, hits give low values)?
Answer: 0.884

Question: What about the normalized growth (locus YOR329C, strain SCD5, hits give low values) of the same compound?
Answer: 0.982

Question: What about the normalized growth (locus YPL031C, strain PHO85, hits give low values) of the same compound?
Answer: 1.01

Question: What about the normalized growth (locus YPL153C, strain RAD53, hits give low values) of the same compound?
Answer: 1.03

Question: And the normalized growth (locus YPL204W, strain HRR25, hits give low values)?
Answer: 1.06

Question: What about the normalized growth (locus YPL209C, strain IPL1, hits give low values) of the same compound?
Answer: 0.981

Question: What about the normalized growth (locus YPL256C, strain CLN2, hits give low values) of the same compound?
Answer: 0.952

Question: What about the normalized growth (locus YPR025C, strain CCL1, hits give low values) of the same compound?
Answer: 0.981

Question: And the normalized growth (locus YPR106W, strain ISR1, hits give low values)?
Answer: 0.959

Question: What about the normalized growth (locus YPR111W, strain DBF20, hits give low values) of the same compound?
Answer: 0.932

Question: What about the normalized growth (strain NNK1, hits give low values) of the same compound?
Answer: 0.955

Question: What about the normalized growth (strain TSCII, hits give low values) of the same compound?
Answer: 0.982

Question: With `Cc1nn(C)c(C)c1[N+](=O)[O-]` as the compound, how does the normalized growth (locus YAL013W, strain DEP1, hits give low values) read?
Answer: 0.996

Question: And the normalized growth (locus YBR229C, strain ROT2, hits give low values)?
Answer: 1.03

Question: What about the normalized growth [1] of the same compound?
Answer: 0.992

Question: What about the normalized growth (locus YDL134C, strain PPH21, hits give low values) of the same compound?
Answer: 1

Question: And the normalized growth (locus YDR150W, strain NUM1, hits give low values)?
Answer: 0.939

Question: And the normalized growth (locus YEL061C, strain CIN8, hits give low values)?
Answer: 1

Question: What about the normalized growth (locus YGR078C, strain PAC10, hits give low values) of the same compound?
Answer: 0.999

Question: And the normalized growth (locus YGR229C, strain SMI1, hits give low values)?
Answer: 1.01

Question: And the normalized growth [2]?
Answer: 1.01

Question: And the normalized growth (locus YHR087W, strain rtc3, hits give low values)?
Answer: 1.02

Question: What about the normalized growth (locus YJR043C, strain POL32, hits give low values) of the same compound?
Answer: 0.997

Question: And the normalized growth (locus YJR075W, strain HOC1, hits give low values)?
Answer: 0.988

Question: And the normalized growth (locus YKL190W, strain CNB1, hits give low values)?
Answer: 1

Question: What about the normalized growth (locus YLR039C, strain RIC1, hits give low values) of the same compound?
Answer: 0.998

Question: What about the normalized growth (locus YLR058C, strain SHM2 (second series), hits give low values) of the same compound?
Answer: 1.01

Question: And the normalized growth (locus YLR085C, strain ARP6, hits give low values)?
Answer: 1.02

Question: What about the normalized growth (locus YLR262C, strain YPT6, hits give low values) of the same compound?
Answer: 0.993

Question: What about the normalized growth (locus YML094W, strain GIM5, hits give low values) of the same compound?
Answer: 0.994

Question: And the normalized growth (locus YMR219W, strain ESC1, hits give low values)?
Answer: 1.02

Question: And the normalized growth (locus YMR307W, strain GAS1, hits give low values)?
Answer: 0.994

Question: What about the normalized growth (locus YNL128W, strain TEP1, hits give low values) of the same compound?
Answer: 1.01

Question: What about the normalized growth (locus YNL153C, strain GIM3, hits give low values) of the same compound?
Answer: 1

Question: And the normalized growth (locus YNL298W, strain CLA4 (second series), hits give low values)?
Answer: 1.01

Question: And the normalized growth (locus YNL322C, strain KRE1, hits give low values)?
Answer: 0.996

Question: And the normalized growth (locus YNR030W, strain Alg12, hits give low values)?
Answer: 1.02

Question: What about the normalized growth (locus YOL006C, strain TOP1, hits give low values) of the same compound?
Answer: 1.05

Question: And the normalized growth (locus YPL055C, strain LGE1, hits give low values)?
Answer: 0.867

Question: And the normalized growth (locus YPL241C, strain CIN2, hits give low values)?
Answer: 1

Question: What about the normalized growth (locus YPR135W, strain CTF4, hits give low values) of the same compound?
Answer: 1.03
